# Source: PubChem
# Most compounds without a hit are left out; they make up all but 3.6% or so of the library.
# B2AR arrestin ag – qHTS assay of beta-arrestin-biased ligands of beta2-adrenergic receptor: NCGC Sytravon Library Screen; Beta-2 adrenergic receptor (Homo sapiens), P07550; HTLA Tango cells, beta-arrestin recruitment, luciferase luminescence, 18 h; Potency, µM (doses to about 46.1 µM), usual class: activators; 44,000 tested, under 10 active;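 note: potency is the fitted concentration of half-maximal effect; 0% = DMSO and full agonism = EC100 isoproterenol or metaproterenol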
# Target sequence (P07550 whole entry, looked up): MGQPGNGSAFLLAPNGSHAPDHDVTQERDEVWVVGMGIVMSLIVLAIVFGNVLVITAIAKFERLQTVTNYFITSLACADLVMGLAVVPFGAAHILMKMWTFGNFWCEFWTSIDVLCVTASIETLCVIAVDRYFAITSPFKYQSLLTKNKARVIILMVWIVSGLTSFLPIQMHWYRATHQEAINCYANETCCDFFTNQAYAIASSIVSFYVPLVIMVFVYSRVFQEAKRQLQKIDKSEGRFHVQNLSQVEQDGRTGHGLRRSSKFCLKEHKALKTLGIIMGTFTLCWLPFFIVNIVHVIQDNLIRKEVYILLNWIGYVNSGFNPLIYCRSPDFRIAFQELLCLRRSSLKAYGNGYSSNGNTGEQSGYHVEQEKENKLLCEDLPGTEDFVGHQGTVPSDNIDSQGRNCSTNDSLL
#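 Ligand-induced beta-arrestin recruitment to recombinant beta2-AR is measured via a tTA-driven luciferase reporter in Tango cells after 18 hr compound exposure at 37 degrees C. Concentrations span up to 46 microM.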
# PTAP-TSG101 blk – qHTS Validation Assay for Inhibitors of HIV-1 Budding by Blocking the Interaction of PTAP/TSG101: Sytravon Library Screen; Tumor susceptibility gene 101 protein (Homo sapiens), Q99816; Fluorescence polarization, FITC-PTAP peptide/Tsg101, 20 min; Potency, µM (doses to about 115 µM), most hits filed as inhibitors; 44,000 tested, under 10 active; note: potency is the fitted concentration of half-maximal effect; 0% is about no effect
#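 Compounds pinned into 10 uM Tsg101 binding domain, then 50 nM FITC-PTAP peptide added in pH 7.5 HEPES buffer; FP read after 20 min, room temperature. Total S+P intensity flags fluorescent compounds; active cut-off <25 µM, efficacy <60%.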
# HTT prom inh – Primary qHTS for Identification of Small Molecule Inhibitors of Huntingtin Promoter Activity; HEK293 HTT promoter firefly luciferase reporter, 24 h; Potency, µM (top dose mostly 57.5 µM), for the others: at the highest dose activity change, negative = inhibition, hits mostly inhibitors; 48,000 compounds, 0.93% hits; AID 1508623, 2021; note: potency is the fitted concentration of half-maximal effect; nearly all actives have a fitted effect of over 50% in size
#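 Firefly luciferase readout (Dual-Glo, 10 min RT) after 24 h, 37 °C compound exposure (final up to 57.5 uM) of HEK293 reporter cells cultured 24 h beforehand; PTC124 at 50 uM final as control inhibitor; activity scaled vehicle 0%, zero RLU -100%.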
# GPR32 ag – qHTS for Agonists of Human Resolvin D1 Receptor DRV1; activation, % at 76.9 µM; 48,000 compounds, 2.5% hits; Probable G-protein coupled receptor 32 (Homo sapiens), O75388; CHO-K1 GPR32 beta-arrestin PathHunter luminescence, 90 min; zero percent set by DMSO-only wells;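 active = activation of at least 60% and not above a set upper limit, about 1 call in 100 departs from these limits; inconclusive = activation of 40% to 60%, or above that upper limit; inactive = activation under 40%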; note: 0% is about no effect
# Target sequence (O75388 whole entry, looked up): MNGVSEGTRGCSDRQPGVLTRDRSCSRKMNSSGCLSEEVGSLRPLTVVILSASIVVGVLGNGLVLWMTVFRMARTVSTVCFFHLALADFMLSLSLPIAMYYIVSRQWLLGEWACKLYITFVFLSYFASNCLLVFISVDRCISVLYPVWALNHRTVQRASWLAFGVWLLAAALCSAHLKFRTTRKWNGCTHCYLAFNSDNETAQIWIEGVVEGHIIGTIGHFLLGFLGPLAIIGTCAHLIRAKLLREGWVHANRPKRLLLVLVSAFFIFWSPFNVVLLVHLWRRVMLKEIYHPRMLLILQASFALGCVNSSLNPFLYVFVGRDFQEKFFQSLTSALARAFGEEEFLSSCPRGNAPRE
#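 Engineered CHO-K1 line co-expressing GPR32-ProLink and EA-beta-arrestin. Compound treatment lasted 90 min at 37 °C. Luminescence was recorded after 1 h with substrate at ambient temperature, relative to DMSO basal wells.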
# GALK inh – qHTS Assay for Inhibitors of Human Galactokinase (GALK): NCGC Sytravon Library Screen; P51570; recombinant GALK, Kinase-Glo ATP luminescence, 1 h; Potency, µM (series often up to 57.5 µM), inactives show top-dose activity, negative = inhibition, actives largely listed as inhibitors; 44,000 tested, under 10 active; AID 1347072, 2019;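 note: plate controls were full GALK reaction for no effect and reaction lacking GALK for full effect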
#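 5 nM GALK with 35 µM ATP and 100 µM galactose in HEPES pH 8.0, MgCl2, NaCl, DTT, BSA; 1 h RT reaction, remaining ATP detected by Kinase-Glo Plus luminescence after 10 min; qHTS concentration series.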
# HTT-AS act – Primary qHTS for Identification of Small Molecule Activators of Huntingtin-Antisense Promoter Activity | Potency, µM (highest dose often 57.5 µM), inactives show at the highest dose activity change, positive = activation, usual class: activators | 48,000 compounds, 0.24% hits | HEK293 HTT-AS promoter firefly luciferase reporter, 24 h; response scale: percent change from vehicle, -100% = no light | AID 1508624, 2021; note: potency is the fitted concentration of half-maximal effect; nearly all actives have a fitted effect of over 55% in size
#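 HEK293 cells carrying firefly luciferase reporters were seeded at 2,500 per well in Opti-MEM and cultured for 24 h. They were then treated with compounds at up to 57.5 uM final for 24 h at 37 degrees C before Dual-Glo luminescence readout.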
# Starred values were filed as active, the others as inactive; i = inactive; ? = inconclusive; · = no result shown; [ ] = remark or other dose. Unless noted, calls come from the whole dose curve; as a rule, active = well fitted curve in the direction sought with a large enough effect; inconclusive = small, poorly fitted or top-dose-only effect, or another doubt; inactive = no such curve, though single readings can be large; an effect the other way counts as inactive or inconclusive.
SMILES,B2AR arrestin ag,PTAP-TSG101 blk,HTT prom inh,GPR32 ag,GALK inh,HTT-AS act
O=C(NCCc1csc(-c2ccc(F)cc2)n1)c1cccc(F)c1,i,i,?,65.7*,-2.4%,-28.5%
Cc1ccc(N=C2NC(=O)CC(C(=O)Nc3cc(C(F)(F)F)ccc3Cl)S2)cc1 (stereo not given),i,i,?,80.5*,-0.1%,-25.7%
CN(C)c1ccc(C(=C2C=CC(=[N+](C)C)C=C2)c2ccccc2)cc1,·,·,?,95.0*,·,-96.0%
c1ccc2c(c1)ncc1nncn12,i,i,-2.0%,-0.4,0.2%,-11.4%
O=C(Nc1ccc(F)cc1F)c1ccc(-c2ccccc2)s1,i,i,17.1%,28.2,8.1%,22.2%
Cc1cccc(CNC(=O)c2ccc(-c3nc(CS(=O)(=O)c4ccccc4)c(C)o3)cc2)c1,i,i,?,79.5*,-0.8%,-18.4%
O=c1[nH]cnc2nc[nH]c12,·,·,20.2%,82.0*,·,5.4%
Cc1cccc(C(=O)Nc2nnc(S(=O)(=O)N3CCCc4ccccc43)s2)c1,i,i,?,48.3,0.0%,-69.0%
Cc1ccc(C)c(N2CCN(S(=O)(=O)c3cc(C(=O)Nc4ccc(Oc5ccccc5)cc4)ccc3F)CC2)c1,i,i,2µM*,-7.0,-1.2%,-40.7%
O=S(=O)(O)c1cc(I)c(O)c2ncccc12,·,·,8.2%,104.6*,·,-3.4%
COC(=O)C1=C(C)NC(COC(N)=O)=C(C(=O)OC(C)C)C1c1cccc(Cl)c1Cl (stereo not given),·,·,-16.7%,86.1*,·,-22.9%
CCOc1ccc(CNC(=O)Cn2ccc3cc(S(=O)(=O)N4CCCCC4)ccc32)cc1,i,i,-19.6%,77.4*,-0.7%,-21.9%
Cc1ccc(Cn2c(SCc3ccc(C(=O)N4CCCCCC4)cc3)nc3ccncc32)cc1,i,i,31.6µM*,-5.9,6.8%,-45.7%
Cc1cc2nn(-c3ccc(F)cc3)nc2cc1NC(=O)c1ccc(OC(C)C)cc1,i,i,5.4%,-12.7,-2.1%,-1.5%
Cc1oc2ccc(O)c(CN3CCN(C)CC3)c2c1C(=O)Nc1ccc(C(C)C)cc1,i,i,·,-7.3,4.2%,·
Cc1ccc(NC(=O)n2ncc3c(C)cccc32)c(C)c1,i,i,55.6%,-18.9,2.8%,7.08µM*
CC(C)(Oc1ccc(Cl)cc1)C(=O)OCCCOC(=O)C(C)(C)Oc1ccc(Cl)cc1,·,·,6.1%,-12.3,·,-6.6%
CC[C@H](CC[C@@H](C)[C@H]1CC[C@H]2[C@@H]3CC=C4C[C@@H](O)CC[C@]4(C)[C@@H]3CC[C@]12C)C(C)C,·,·,-22.0%,·,·,-14.7%
O=C(Nc1nc2c(F)cccc2s1)c1ccc(S(=O)(=O)N2CCCc3ccccc32)cc1,i,i,0.8%,-6.4,0.7%,-8.9%
Cc1ccc(Cn2c(SCc3ccc(C(=O)N4CCCCC4)cc3)nc3ccncc32)cc1,i,i,12.6µM*,7.5,1.0%,-59.7%
CNC(=O)c1cnn(-c2nc(N)c3ncn([C@@H]4O[C@H](CO)[C@@H](O)[C@H]4O)c3n2)c1,·,·,-6.7%,-2.1,·,-12.6%
CC1Cc2ccccc2N1S(=O)(=O)c1nnc(NC(=O)c2cccc(F)c2)s1 (stereo not given),i,i,25.1µM*,41.4,0.0%,-93.4%
O=C(Cc1ccc(F)cc1)NCCc1csc(-c2cccc(F)c2)n1,i,i,?,103.3*,1.5%,-17.5%
O=C(CSc1cn(CCNC(=O)c2ccccc2F)c2ccccc12)Nc1ccc(F)cc1,i,i,-19.2%,91.1*,7.0%,-16.8%
CN(Cc1ccccc1)S(=O)(=O)c1nnc(NC(=O)c2cccc(Cl)c2)s1,i,i,-9.1%,67.9*,0.0%,-30.5%
SMILES,B2AR arrestin ag,PTAP-TSG101 blk,HTT prom inh,GPR32 ag,GALK inh,HTT-AS act
CC(C)C[C@H](N)c1nnc(SCc2ccc(Cl)cc2Cl)o1,i,i,-29.1%,76.7*,8.1%,-15.9%
O=C(Nc1cc(-c2ccccc2)sc1C(=O)O)c1cccc(F)c1,i,i,-7.0%,110.1*,?,-1.6%
COc1ccc(CCN2CC(C(=O)NCCc3ccccc3)CC2=O)cc1OC (stereo not given),i,i,12.4%,-11.5,4.4%,3.5%
Cc1ccc(C)c(NC(=O)CSc2nnc3[nH]c(=O)cc(-c4ccccc4)n23)c1,i,i,18.9%,-18.3,1.3%,?
CS(=O)(=O)N(CC(=O)Nc1ccc(Br)cc1)c1ccccc1Br,i,i,-20.6%,60.8*,0.1%,-18.4%
Cc1ccc(CNC(=O)c2cc3c(s2)-c2ccc(Cl)cc2SC3)cc1,i,i,-11.7%,105.9*,-1.2%,-9.2%
CCc1ccc(CNCc2c(C(=O)O)c(C)n(Cc3c(F)cccc3Cl)c2C)cc1,i,i,-14.5%,95.0*,4.5%,-17.6%
COc1ccc(NS(=O)(=O)c2ccc3nc(-c4ccccc4)[nH]c3c2)cc1,i,i,?,115.6*,2.7%,-34.5%
CCc1cccc(NC(=O)Cn2c(=O)n(CC(=O)NCCc3ccccc3)c(=O)c3ccccc32)c1,i,i,-24.6%,81.2*,0.1%,-31.0%
C[C@H](CCC(=O)O)[C@H]1CC[C@H]2[C@@H]3[C@H](O)C[C@@H]4C[C@H](O)CC[C@]4(C)[C@@H]3CC[C@]12C,·,·,-3.9%,·,·,-26.3%
CC(C)c1ccc(NC(=O)c2ccc(F)c(S(=O)(=O)N3CCc4ccccc43)c2)cc1,i,i,?,9.7,-5.0%,-29.3%
Cc1oc2ccc(O)c(CN3CCCC3)c2c1C(=O)Nc1ccc(C(C)C)cc1,i,i,·,117.9*,4.0%,·
O=C(Nc1ccc(Br)cc1)c1ccc(F)c(S(=O)(=O)N2CCc3ccccc32)c1,i,i,14.1µM*,-9.2,-0.8%,-44.6%
O=C1[C@H](Cc2ccc(O)cc2)N2C(=O)CCN(C(=O)NCc3ccccc3)[C@H]2CN1Cc1cccc2ccccc12,·,·,?,·,·,-40.4%
Cc1ccc(OCC(=O)Nc2ccc3c(c2)sc(=O)n3C)cc1,i,i,-5.6%,73.0*,0.6%,-15.5%
